Assay [1] can be described thus: qHTS profiling for inhibitors of Plasmodium falciparum (3D7) proliferation (AID 743322).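 Further: infected erythrocytes exposed to compound for 72 h before lysis; 100% = DMSO vehicle wells and 0% = 0.29 µM artemisinin.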 As to conditions: P. falciparum 3D7 proliferation; at 28.7 µM (top of the series). The method in brief: (§1)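 Parasite DNA was quantified by SYBR Green I fluorescence (ex 485, em 535 nm) after overnight lysis in saponin/Triton buffer at room temperature. Cultures at 0.3% parasitemia and 2.5% hematocrit were first exposed to compound for 72 h at 37 C; signals were normalised to artemisinin (0.29 uM) and vehicle wells.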
A general note: qHTS replaces the single test concentration by a dilution series.

Assay [2] is described as follows: qHTS profiling of the MIPE4 collection as inhibitors of Plasmodium falciparum (3D7) proliferation (AID 743344).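 Further: scaled between DMSO vehicle wells and 0.29 µM artemisinin as full inhibition.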 As to conditions: P. falciparum 3D7 in erythrocytes, SYBR Green DNA fluorescence, 72 h; at 28.5 µM (top of the series) unless noted. In short, it runs like this: as §1
A short description of assay [3]: qHTS profiling of the MIPE4 collection as inhibitors of Plasmodium falciparum (DD2) proliferation (AID 743345). To be noted: P. falciparum Dd2 in erythrocytes, SYBR Green DNA, 72 h; at 28.5 µM (top of the series) unless noted. In short, it runs like this: as §1
A short description of assay [4]: qHTS profiling of the MIPE4 collection as inhibitors of Plasmodium falciparum (DD2) proliferation (Rep 2) (AID 743346). As to conditions: P. falciparum Dd2 in erythrocytes, SYBR Green DNA, 72 h; at 28.5 µM (top of the series) unless noted. The method in brief:
as §1

The nature of assay [5]: qHTS profiling of the MIPE4 collection as inhibitors of Plasmodium falciparum (HB3) proliferation (AID 743347).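 Further: plate controls were DMSO vehicle wells for no effect and artemisinin wells for full effect.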 As to conditions: P. falciparum HB3 in erythrocytes, SYBR Green DNA, 72 h; at 28.5 µM (top of the series) unless noted. In short, it runs like this:
as §1

Assay [6] in a line: High-throughput drug toxicity screening in the BPDCN cell line Gen2.2 (AID 1224824).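 Further: cells exposed to compounds for 48 h before reading.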 To be noted: Gen2.2 BPDCN cells; at 45.8 µM (top of the series) unless noted. The method in brief: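 Gen2.2 cells (500/well) in phenol red-free RPMI with 10% FBS were exposed to compounds for 48 h at 37 °C, 5% CO2. Viability was read by CellTiter-Glo luminescence and normalized to DMSO (100%) and 9.2 uM bortezomib (0%).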

Assay [7] can be described thus: High-throughput drug toxicity screening in the BPDCN cell line Cal-1 (AID 1224825). To be noted: Cal-1 BPDCN cell viability, qHTS; at 45.8 µM (top of the series) unless noted. In short, it runs like this: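 Percent activity derived from CellTiter-Glo luminescence, scaling DMSO to 100% and 9.2 uM final bortezomib to 0%. BPDCN Cal-1 cells (500/well, RPMI plus 10% FBS) incubated with compounds 48 hours at 37C before reading.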

A short description of assay [8]: qHTS assay for measurement of the activity of small molecule inhibitors on Zika virus induced Caspase-3 activity in human iPSC derived neural progenitor cells (hNPCs) (AID 1224857; active means well fitted curve in the direction sought with a large enough effect; an effect the other way counts as inactive or inconclusive; further: % of control where 0% means no effect; nearly all actives have a fitted effect of over 65% in size). The method in brief:
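After overnight (16–20 h) culture at 350 cells/well, hNPCs get compound, then ZIKV 2 FFU/cell one hour later. Six hours on, Caspase-Glo 3/7 is added and luminescence measured.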

Assay [9] is described as follows: qHTS assay for measurement of the activity of small molecule inhibitors on Zika virus induced Caspase-3 activity in human astrocytoma cells (AID 1224859; active means well fitted curve in the direction sought with a large enough effect; an effect the other way counts as inactive or inconclusive;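 further: plate controls were ZIKV-infected untreated cells for no effect and uninfected cells for full effect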). The method in brief:
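Inhibition of Zika-induced caspase-3/7 activity: SNB-19 cells, 1 h compound pretreatment, ZIKV 2 FFU/cell for 6 h at 37 C, Caspase-Glo luminescence read-out.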

The nature of assay [10]: qHTS Assay for Identifying Gametocytocidal Compounds (AID 743244; active means well fitted curve in the direction sought with a large enough effect; an effect the other way counts as inactive or inconclusive; further: potency means the concentration at half of the fitted maximal effect). As to conditions: P. falciparum 3D7 stage III-V gametocytes, alamarBlue, 72 h; max response: stronger effect = lower value. In short, it runs like this:
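Using 20,000 stage III–V 3D7 gametocytes per well, compounds were incubated 72 h under 37 °C/5% CO2. Viability was then assessed by 24 h alamarBlue reduction, measured fluorometrically at 525/598 nm.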

The nature of assay [11]: qHTS profiling for inhibitors of Plasmodium falciparum (DD2) proliferation (AID 743323). As to conditions: lower = more inhibition; at 28.7 µM (top of the series). The method in brief:
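Parasite DNA quantified by SYBR Green fluorescence (ex 485, em 535 nm) after saponin/Triton lysis and overnight dark incubation. Cultures: 0.3% parasitemia, 2.5% hematocrit, 72 h, 37 C; data scaled between DMSO and 0.29 uM artemisinin.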

The nature of assay [12]: qHTS profiling for inhibitors of Plasmodium falciparum (HB3) proliferation (AID 743324; active means well fitted curve in the direction sought with a large enough effect; an effect the other way counts as inactive or inconclusive;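 further: 100% = DMSO vehicle wells and 0% = artemisinin-treated control wells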). To be noted: Plasmodium falciparum HB3 blood-stage proliferation; at 28.7 µM (top of the series). The method in brief: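 SYBR Green fluorescence (485 ex/535 em) of lysed cultures, incubated overnight at room temperature in the dark, quantifies parasite DNA. Infected erythrocytes at 0.3% parasitemia and 2.5% hematocrit were exposed 72 h; values normalized to DMSO and 0.29 uM artemisinin controls.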

Inconclusive results are not listed. Calls of active or inactive are those of the source. Unless noted, how the calls were made is not given here.

On to `CC1(O)CC(c2nc(-c3ccc4ccc(-c5ccccc5)nc4c3)c3c(N)nccn23)C1` (stereo not given), for which the remaining parasite growth % (stronger effect = lower value) in assay [1] was 0.533%. In assay [2], this compound yielded a parasite growth, % of DMSO control of 9.23%. For the same compound, the parasite growth remaining, % of DMSO control (lower = more inhibition) in assay [3] came out at 19%. Also, the parasite growth, % of control (lower = inhibition) in assay [4] was 10.7%. Also, the growth, % of control in [5] turned out to be 5.32%. The cell viability, % of control (lower = more cytotoxic) in assay [6] was 117%. For the same compound, the viability (% of control) in [7] came out at 8.23%. Further, the Potency entry in [8] and in [9] was “inactive” each time.

`O=C(Cc1ccc(-c2ccc(OCCN3CCOCC3)cc2)cn1)NCc1ccccc1` gave a parasite growth, % of DMSO control in [2] of 20.6%. For the same compound, the parasite growth remaining, % of DMSO control (lower = more inhibition) in assay [3] is 20.2%. Further, the parasite growth, % of control (lower = inhibition) in assay [4] stood at 27.1%. Moreover, the cell viability, % of control (lower = more cytotoxic) in [6] amounted to 49.1%. Besides, in [7], the viability (% of control) came to 9.81%. Moreover, the Potency result in assay [8] and in assay [9] was “inactive” throughout.

`CCNC(=O)Nc1ccc2ncc(Nc3ccc(C)cc3)nc2n1` gave a parasite growth, % of DMSO control in assay [2] of 19.5%. The parasite growth remaining, % of DMSO control (lower = more inhibition) in assay [3] was 71.6%. This compound displayed a parasite growth, % of control (lower = inhibition) in assay [4] of 33%. Also, in assay [5], the growth, % of control was 16.3%. The cell viability, % of control (lower = more cytotoxic) in [6] was found to be 50.5%. In addition, the viability (% of control) in assay [7] is 19.7%. The Potency result in assay [8] and in [9] was “inactive” throughout.

Turning to `CCCCOc1c(C(=O)c2c(F)cc(C)cc2F)cnc2n[nH]cc12`, in assay [2], the parasite growth, % of DMSO control stood at 71.2%. Moreover, in assay [3], the parasite growth remaining, % of DMSO control (lower = more inhibition) worked out at 98.1%. For the same compound, in [4], the parasite growth, % of control (lower = inhibition) turned out to be 43.3%. The compound also displayed a growth, % of control in assay [5] of 92.5%. For the same compound, the cell viability, % of control (lower = more cytotoxic) in assay [6] turned out to be 8.67%. Also, the viability (% of control) in assay [7] was found to be 26.5%. The Potency entry in assay [8] and in assay [9] was “inactive” throughout.

`O=C(CCCCCCNC(=O)c1cnc(N(c2ccccc2)c2ccccc2)nc1)NO` came in with a parasite growth, % of DMSO control in assay [2] of 5.31%. Also, in [3], the parasite growth remaining, % of DMSO control (lower = more inhibition) came to 7.75%. This compound returned a parasite growth, % of control (lower = inhibition) in [4] of 7.25%. The compound also yielded a growth, % of control in assay [5] of 11%. For the same compound, the cell viability, % of control (lower = more cytotoxic) in assay [6] came to 5.14%. Further, the viability (% of control) in [7] is 3.58%. The Potency entry in assay [8] and in assay [9] was “inactive” in each case.

In turn, `COCCOc1ccc2c(c1)ncn2-c1ccc2cccc(N3CCC(N)CC3)c2n1` returned a parasite growth, % of DMSO control in assay [2] of 5.56%. In addition, the parasite growth remaining, % of DMSO control (lower = more inhibition) in assay [3] turned out to be 7.14%. The compound further returned a parasite growth, % of control (lower = inhibition) in [4] of 13.1%. Besides, the growth, % of control in [5] came to 4.14%. In addition, the cell viability, % of control (lower = more cytotoxic) in assay [6] was found to be 3.06%. Further, the viability (% of control) in assay [7] was determined as 1.98%. Besides, the Potency entry in [8] and in [9] was “inactive” in each case.

For the compound `O=C(CCCCCCC(=O)Nc1ccc([C@H]2O[C@@H](CSc3nc(-c4ccccc4)c(-c4ccccc4)o3)C[C@@H](c3ccc(CO)cc3)O2)cc1)NO`, the parasite growth, % of DMSO control in assay [2] was 5.18%. For the same compound, in assay [3], the parasite growth remaining, % of DMSO control (lower = more inhibition) came out at 6.85%. In assay [4], this compound gave a parasite growth, % of control (lower = inhibition) of 7.19%. In addition, the cell viability, % of control (lower = more cytotoxic) in assay [6] is 9.13%. In addition, the viability (% of control) in [7] stood at 4.48%. Further, the Potency entry in assay [8] and in assay [9] was “inactive” throughout.

Regarding `C=CC(=O)Nc1cc2c(Nc3ccc(F)c(Cl)c3)ncnc2cc1C#CC(C)(C)N1CCN(C)CC1`, the Potency in assay [10] was 18.7 µM (active). Also, the remaining parasite growth % (stronger effect = lower value) in [1] was -1.21%. Besides, the activity, percent of control in [11] is -0.164%. The remaining proliferation (% of control), lower = more inhibition in [12] is -0.161%. This compound returned a parasite growth, % of DMSO control in [2] of 9.4%. In assay [3], the parasite growth remaining, % of DMSO control (lower = more inhibition) amounted to 8.69%. This compound had a parasite growth, % of control (lower = inhibition) in assay [4] of 18%. Moreover, the growth, % of control in [5] came out at 4.67%. In addition, the cell viability, % of control (lower = more cytotoxic) in assay [6] was 6.93%. Moreover, in assay [7], the viability (% of control) amounted to 1.87%. Further, the Potency entry in assay [8] is “inactive”.

As for `O=C(c1cncc(Br)c1)N1CCC(N2CCCC2)CC1`, in [2], the parasite growth, % of DMSO control was found to be 102%. Further, the parasite growth remaining, % of DMSO control (lower = more inhibition) in assay [3] worked out at 105%. Moreover, the parasite growth, % of control (lower = inhibition) in [4] worked out at 80.8%. For the same compound, the growth, % of control in assay [5] worked out at 96.9%. In addition, the cell viability, % of control (lower = more cytotoxic) in assay [6] worked out at 144%. The viability (% of control) in assay [7] was found to be 126%. Besides, the Potency result in assay [8] and in assay [9] was “inactive” each time.

As for `Cc1cc(Nc2cc(N3CCN(C)CC3)nc(Sc3ccc(NC(=O)C4CC4)cc3)n2)n[nH]1`, the Potency in [10] is 23.5 µM (active). The remaining parasite growth % (stronger effect = lower value) in assay [1] was found to be 39.3%. Further, the activity, percent of control in [11] amounted to 68.3%. In assay [12], the remaining proliferation (% of control), lower = more inhibition amounted to 9.14%. Besides, the parasite growth, % of DMSO control in [2] came to 11.5%. In addition, the parasite growth remaining, % of DMSO control (lower = more inhibition) in assay [3] amounted to 16%. Further, the cell viability, % of control (lower = more cytotoxic) in assay [6] worked out at 36.4%. Further, the viability (% of control) in [7] was 12.3%. Besides, the Potency result in assay [8] is “inactive”.

`O=c1[nH]c(=O)n(C2CCCO2)cc1F` (stereo not given) displayed a parasite growth, % of DMSO control in assay [2] of 404% [at 57.5 µM]. The parasite growth remaining, % of DMSO control (lower = more inhibition) in assay [3] turned out to be 99.7% [at 57.5 µM]. This compound also had a growth, % of control in assay [5] of 412% [at 57.5 µM]. In addition, in assay [6], the cell viability, % of control (lower = more cytotoxic) came out at 130% [at 92.2 µM]. Besides, the viability (% of control) in assay [7] came out at 116% [at 92.2 µM]. Further, the Potency result in assay [8] and in assay [9] was “inactive” in each case.

The record behind these values is PubChem BioAssay (NCATS).
